Screens as filed in PubChem BioAssay.
Pf growth 96h: Primary qHTS for delayed death inhibitors of the malarial parasite plastid, 96 hour incubation; Potency, µM (doses to about 28.7 µM), inactives show top-dose activity change, negative = inhibition, hits mostly inhibitors; P. falciparum luciferase reporter growth, 96 h; AID 504834, 2011; 6.9% of 320,000 active
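P. falciparum expressing integrated firefly luciferase grown in erythrocytes (2% hematocrit, 0.05% parasitemia final) with compounds for 96 hours at 37 C, 5% CO2. Growth inhibition read as loss of luminescence after adding luciferase detection reagent.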
HCV inhibitor: qHTS Assay for Inhibitors of Hepatitis C Virus (HCV); Huh7.5.1 HCVcc-Cre infection, luciferase reporter, 44 h; Potency, µM (doses to about 41.8 µM), inactives show at the highest dose activity change, negative = inhibition, hits mostly inhibitors; 3.4% of 340,000 active; AID 651820, 2012
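After 44 h co-culture of compound, cells and HCVcc-Cre (~0.5 moi), substrate is added for 15 min at room temperature and luciferase measured over 15 sec. Cells were seeded at 1,000/well and pre-cultured 4 h.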
AmpC detergent: qHTS Inhibitors of AmpC Beta-Lactamase (assay with detergent); P00811; AmpC hydrolysis of nitrocefin, absorbance 480 nm, 0.01% Triton; Potency, µM (top dose mostly 114 µM), for inactives: top-dose activity change, negative = inhibition, usual class: inhibitors; 0.041% of 370,000 active;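 also: 0% = no-compound wells and -100% = no-enzyme wells; nearly all actives have a fitted effect of over 25% in size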
Target sequence (P00811 whole entry, looked up): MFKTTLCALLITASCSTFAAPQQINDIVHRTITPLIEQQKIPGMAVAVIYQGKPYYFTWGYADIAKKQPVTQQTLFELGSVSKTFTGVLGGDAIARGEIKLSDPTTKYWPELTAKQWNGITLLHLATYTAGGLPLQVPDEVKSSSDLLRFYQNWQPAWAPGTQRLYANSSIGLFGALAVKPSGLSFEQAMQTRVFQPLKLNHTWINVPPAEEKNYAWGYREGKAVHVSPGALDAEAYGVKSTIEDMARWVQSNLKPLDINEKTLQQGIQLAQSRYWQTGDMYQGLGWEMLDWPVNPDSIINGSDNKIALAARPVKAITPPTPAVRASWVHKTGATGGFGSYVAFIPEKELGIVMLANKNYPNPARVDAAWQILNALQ
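AmpC (5.3 nM in the dispensed reagent) in 20 mM phosphate pH 7.0 with 0.01% (detergent screen) or 0.0001% Triton X-100 was preincubated with compounds for 15 min at room temperature. Nitrocefin was then added from an 800 uM solution, and hydrolysis was followed at 480 nm.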
AMA1 RON2 block: qHTS for Inhibitors of AMA1-RON; Towards Development of Antimalarial Drug Lead: Primary Screen; AlphaScreen AMA1-biotinylated RON2 peptide binding; 0.2% of 360,000 active; Potency, µM (doses to about 58.2 µM), for the others: at the top dose activity change, negative = inhibition, usual class: inhibitors; AID 720542, 2013; Plasmodium falciparum AMA1 (3D7) - RON2 peptide interaction;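 also: 0% = vehicle wells and -100% = peptide control; nearly all actives have a fitted effect of over 45% in size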
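AMA1 (3D7) with his tag at 25 nM final met compounds first, then biotinylated RON2 peptide at 25 nM; detection used donor plus acceptor beads, 10 µg/mL apiece, read by AlphaScreen after 30 min at room temperature.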
Pf growth 48h: Primary qHTS for delayed death inhibitors of the malarial parasite plastid, 48 hour incubation. P. falciparum luciferase growth in erythrocytes, 48 h. Potency, µM (doses to about 28.7 µM), for the others: at the top dose activity change, negative = inhibition, actives largely listed as inhibitors. 5.9% of 310,000 active. AID 504832, 2011
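Erythrocytes infected with P. falciparum carrying an integrated firefly luciferase reporter (2% hematocrit, 0.1% parasitemia final) were exposed to compounds in RPMI 1640 with 0.5% Albumax at 37 C, 5% CO2. Growth inhibition was scored as reduced luminescence.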
AmpC inh no detg: qHTS Inhibitors of AmpC Beta-Lactamase (assay without detergent). AmpC nitrocefin hydrolysis, absorbance 480 nm, 0.0001% Triton. Potency, µM (top dose mostly 57.1 µM), without a hit: at the top dose activity change, negative = inhibition, most hits filed as inhibitors. 0.52% of 330,000 active;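 also: plate controls were no compound for no effect and no enzyme for full effect; nearly all actives have a fitted effect of over 20% in size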
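AmpC (5.3 nM in the dispensed reagent) in 20 mM phosphate pH 7.0 with 0.01% (detergent screen) or 0.0001% Triton X-100 was preincubated with compounds for 15 min at room temperature. Nitrocefin was then added from an 800 uM solution, and hydrolysis was followed at 480 nm.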
The depositor's hits bear a star; [ ] = dose if it differs, or a comment. Most compounds without a hit are left out; they make up all but 11% or so of the library. Calls follow the shape of the dose curve; as a rule, active = well fitted curve in the direction sought with a large enough effect; inconclusive = small, poorly fitted or top-dose-only effect, or another doubt; inactive = no such curve, though single readings can be large; an effect the other way counts as inactive or inconclusive. Unless noted, % is scaled to controls: 0 for no effect and ±100 for the full control effect; potency is read from the fitted curve at half-maximal effect.

How did Cn1c(=O)c2c(nc(NC(Cc3ccccc3)C(=O)O)n2Cc2ccccc2)n(C)c1=O (stereo not drawn) do in these assays?
Pf growth 96h: 54%; HCV inhibitor: -6%; AmpC detergent: inconclusive; AMA1 RON2 block: -2%; Pf growth 48h: 6.6µM*; AmpC inh no detg: -7%

What do the screens show for `COc1ccc(C2=NOC(Cn3nc(C(=O)NCc4ccc(C)cc4)cc3-c3ccccc3)C2)cc1` (stereo not drawn)?
Pf growth 96h: 10µM*; HCV inhibitor: 8.9µM*; AmpC detergent: 3%; AMA1 RON2 block: -3%; Pf growth 48h: 10µM*; AmpC inh no detg: -19%

Results for CCOC(=O)[C@H]1[C@H]2COc3ccc(Cl)cc3[C@@H]2N2C(=O)CN(Cc3ccc(Cl)cc3)C(=O)[C@@]12C ?
Pf growth 96h: inconclusive; HCV inhibitor: -1%; AmpC detergent: 6%; AMA1 RON2 block: -13%; Pf growth 48h: 15µM*; AmpC inh no detg: 120%

Results for CCOc1ccc(CN(C)C(=O)CCl)cc1 ?
Pf growth 96h: 12%[5.75 µM]; HCV inhibitor: inconclusive; AmpC detergent: inconclusive; AMA1 RON2 block: -7%; Pf growth 48h: 6.6µM*; AmpC inh no detg: -11%

How did CCN(CC)S(=O)(=O)c1cc(NC(=O)C(=O)c2c(-c3ccccc3)cc3ccccn23)ccc1C do in these assays?
Pf growth 96h: 12µM*; HCV inhibitor: 13µM*; AmpC detergent: -14%; AMA1 RON2 block: -18%; AmpC inh no detg: -32%

How did COc1ccc(N2CCN(S(=O)(=O)c3ccc4oc(=O)c5ncn(C)c5c4c3)CC2)cc1 do in these assays?
AmpC detergent: 25%

How did O=C(CSc1nc2c(c(=O)[nH]1)CN(Cc1ccc3c(c1)OCO3)CC2)Nc1ccc(F)cc1 do in these assays?
AmpC detergent: -7%

Results for CCCSCCCNC(=O)c1ccc2c(c1)nc1n2CCCCC1 ?
AmpC detergent: -2%

How did O=C(Oc1ccc(Nc2ncnc3ccccc23)cc1)c1cccnc1 do in these assays?
Pf growth 96h: 12µM*; HCV inhibitor: -13%; AmpC detergent: 6%; AMA1 RON2 block: -11%; Pf growth 48h: 3%; AmpC inh no detg: -18%

Results for O=[N+]([O-])c1ccccc1/C=N\Nc1nccs1 ?
Pf growth 96h: inconclusive; HCV inhibitor: inconclusive; AmpC detergent: inconclusive; AMA1 RON2 block: 22%; Pf growth 48h: 67%; AmpC inh no detg: -33%

How did CN(c1ccccc1)S(=O)(=O)c1cccc(NS(=O)(=O)c2cccc(C(=O)O)c2)c1 do in these assays?
Pf growth 96h: -24%; HCV inhibitor: 25%; AmpC detergent: inconclusive; AMA1 RON2 block: -23%; Pf growth 48h: 3%; AmpC inh no detg: -21%

Results for Cc1ccc(S(=O)(=O)Nc2ccc3c(c2)CC(=O)N([C@H](C)CO)C[C@@H](C)[C@H](CN(C)S(=O)(=O)c2ccccc2)O3)cc1 ?
HCV inhibitor: 8%; AMA1 RON2 block: 8%; AmpC inh no detg: 255%

How did CCOC(=O)C1=CCC2c3c(c4ccccc4n3C)C(=O)C1N2C(=O)OC(C)(C)C (stereo not drawn) do in these assays?
Pf growth 96h: inconclusive; HCV inhibitor: 23%; AmpC detergent: -8%; AMA1 RON2 block: 0%; Pf growth 48h: 8.3µM*; AmpC inh no detg: 136%

How did Cc1cccc(-n2c(SCc3cc(=O)n4ccsc4n3)nc3ccccc32)c1 do in these assays?
Pf growth 96h: 4.1µM*; HCV inhibitor: 7.9µM*; AmpC detergent: 4%; AMA1 RON2 block: -18%; Pf growth 48h: 2.9µM*; AmpC inh no detg: 92%

Results for c1ccc(Nc2ccc3ccccc3c2)cc1 ?
HCV inhibitor: -20%; AMA1 RON2 block: 4%

What do the screens show for `O=C(NC1CC1)c1ccc(CSCc2ccccc2Cl)o1`?
Pf growth 96h: 24%; HCV inhibitor: -9%; AmpC detergent: -3%; AMA1 RON2 block: -5%; Pf growth 48h: 1.9µM*; AmpC inh no detg: 1%

What do the screens show for `COc1cc2c(cc1OC)C(C(=O)Nc1ccccn1)C(c1cccnc1)N(C)C2=O` (stereo not drawn)?
Pf growth 96h: 1.7µM*; HCV inhibitor: 6%; AmpC detergent: -1%; AMA1 RON2 block: 3%; Pf growth 48h: -17%; AmpC inh no detg: -5%

How did C#CCOCCOCCOCCNc1nc(N2CCN(C(=O)CCCCCCCCCCNC(=O)[C@@H](CCSC)n3cc(CCO)nn3)CC2)nc(N2CCN(C(=O)CCCCCCCCCCNC(=O)[C@H](CCSC)n3cc(CCO)nn3)CC2)n1 do in these assays?
Pf growth 96h: 0.29µM*; HCV inhibitor: 4%; AmpC detergent: -11%; AMA1 RON2 block: 8%; Pf growth 48h: 0.33µM*; AmpC inh no detg: 163%

What do the screens show for `CNC(=O)C1CCN(C(=O)N2CC(C)Oc3ccc(Cl)cc32)CC1` (stereo not drawn)?
AmpC detergent: 13%

What do the screens show for `O=C1C(I)=CC(=C(c2cc(I)c(O)c(I)c2)c2ccccc2C(=O)O)C=C1I`?
Pf growth 96h: -25%; Pf growth 48h: 0%

What do the screens show for `Cn1c(=O)c(Nc2ccc(O)cc2)c2c3c(cccc31)C(=O)c1ccccc1-2`?
Pf growth 96h: inconclusive; HCV inhibitor: inconclusive; AmpC detergent: 0%; AMA1 RON2 block: 25µM*; Pf growth 48h: inconclusive; AmpC inh no detg: -59%

How did CCNC(=O)c1c(NC(=O)Cc2coc3ccc(CC)cc23)sc2c1CCCC2 do in these assays?
AmpC detergent: -6%

What do the screens show for `Cc1ccc(NC(=O)NNC(=O)c2cc3ccccc3cc2O)cc1`?
Pf growth 96h: 0%; HCV inhibitor: 11%; AmpC detergent: -1%; AMA1 RON2 block: 67%; Pf growth 48h: 25%; AmpC inh no detg: 10µM*

What do the screens show for `CN(c1ccc([N+](=O)[O-])cc1C(=O)Nc1ccccc1)C1CCCCC1`?
Pf growth 96h: inconclusive; HCV inhibitor: -8%; AmpC detergent: 5%; AMA1 RON2 block: -4%; Pf growth 48h: -19%; AmpC inh no detg: -47%

What do the screens show for `Cc1onc(-c2c(F)cccc2Cl)c1C(=O)Nc1sc2c(c1C#N)CCC(C(C)(C)C)C2` (stereo not drawn)?
Pf growth 96h: inconclusive; HCV inhibitor: 0%; AmpC detergent: 4%; AMA1 RON2 block: -23%; Pf growth 48h: 6.6µM*; AmpC inh no detg: -40%

How did CC(=O)c1cccc(Nc2nn(-c3ccc(OC(F)(F)F)cc3)nc2C(C)=O)c1 do in these assays?
AmpC detergent: 21%

How did COc1ccc2c(C)c(CC(=O)NCCc3ccc(Cl)cc3)c(=O)oc2c1C do in these assays?
AmpC detergent: 10%

What do the screens show for `CC(C)C[C@H](NC(=O)c1[nH]cnc1C(=O)N[C@@H](C)C(=O)OC(C)(C)C)C(=O)OC(C)(C)C`?
Pf growth 96h: 9.3µM*; HCV inhibitor: -26%; AmpC detergent: 1%; AMA1 RON2 block: 117%; Pf growth 48h: 7.4µM*; AmpC inh no detg: 144%

What do the screens show for `CN(C)CCOc1ccccc1Cc1ccccc1`?
Pf growth 96h: inconclusive; HCV inhibitor: -6%[8.37 µM]; AmpC detergent: -2%; AMA1 RON2 block: 48%; Pf growth 48h: inconclusive; AmpC inh no detg: 3%
